According to PubChem BioAssay (NCATS):
Results filed as inconclusive are left out. Activity calls are given as the source filed them. The call rests on the fitted dose curve; in most records, active means well fitted curve in the direction sought with a large enough effect; inconclusive means small, poorly fitted or top-dose-only effect, or another doubt; inactive means no such curve, though single readings can be large; an effect the other way counts as inactive or inconclusive.

Columns and labels:
[1] = qHTS of pediatric cancer cell lines to identify multiple opportunities for drug repurposing: Confirmatory screen for SJ-GBM2 cells (AID 1347116); further: nearly all actives have a fitted effect of over 60% in size; further: potency means the concentration at half of the fitted maximal effect
Outline: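 Viability measured as metabolically active cells via CellTiter-Glo luminescence following 48 hours of compound exposure, 11-point dilutions in confirmatory testing. 500-1,000 cells/well plated 5 hours before dosing; controls were DMSO and 2.3 µM bortezomib.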

[2] = qHTS of pediatric cancer cell lines to identify multiple opportunities for drug repurposing: Confirmatory screen for BT-37 cells (AID 1347117); further: nearly all actives have a fitted effect of over 55% in size; further: potency means the concentration at half of the fitted maximal effect
Outline: (§1)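 Cells (500-1,000/well) in growth media were settled 5 h at 37 degrees C, then given compounds for 48 h. Viability was read as CellTiter-Glo luminescence. Primary runs used MIPE at 11 points (0.78 nM-46 µM) and NPC at 8 points (0.59 nM-46 µM); follow-ups used 11 points.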

[3] = qHTS of pediatric cancer cell lines to identify multiple opportunities for drug repurposing: Confirmatory screen for TC32 cells (AID 1347118);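 further: cells exposed to compound for 48 h before the read; nearly all actives have a fitted effect of over 65% in size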; further: potency means the concentration at half of the fitted maximal effect
Outline: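 Measured quantity: luminescence from CellTiter-Glo, reflecting metabolically active TC32 cells following 48 h of compound. Curves came straight from multi-point titrations, with 8 or 11 points in primary and 11 in confirmatory screening.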

[4] = qHTS of pediatric cancer cell lines to identify multiple opportunities for drug repurposing: Confirmatory screen for RD cells (AID 1347124);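 further: cells exposed to compound for 48 h before viability readout; nearly all actives have a fitted effect of over 65% in size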; further: potency means the concentration at half of the fitted maximal effect
Outline: as §1

[5] = qHTS of pediatric cancer cell lines to identify multiple opportunities for drug repurposing: Confirmatory screen for Rh18 cells (AID 1347125); further: nearly all actives have a fitted effect of over 55% in size; further: potency means the concentration at half of the fitted maximal effect
Outline: as §1

[6] = qHTS of pediatric cancer cell lines to identify multiple opportunities for drug repurposing: Confirmatory screen for Saos-2 cells (AID 1347127); further: nearly all actives have a fitted effect of over 60% in size; further: potency means the concentration at half of the fitted maximal effect
Outline: as §1

[7] = qHTS of pediatric cancer cell lines to identify multiple opportunities for drug repurposing: Confirmatory screen for OHS-50 cells (AID 1347128);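 further: compound exposure lasted 48 h at 37 degrees C; nearly all actives have a fitted effect of over 55% in size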; further: potency means the concentration at half of the fitted maximal effect
Outline: as §1

[8] = tested on: Zika virus NS2B-NS3 protease; assay: Primary screen GU AMC qHTS for Zika virus inhibitors (AID 1347154); further: nearly all actives have a fitted effect of over 70% in size; further: potency means the concentration at half of the fitted maximal effect
Outline: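 Unlinked Zika NS2B hydrophilic domain/NS3 protease domain noncovalent complex (25 nM final) in 10 mM Tris-HCl pH 8.0, 0.01% Tween 20, with AMC peptide substrate. Fluorescence (ex 340, em 450 nm) change over 15 min, room temperature; percent inhibition fitted to 4-parameter Hill equation.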

[9] = qHTS of pediatric cancer cell lines to identify multiple opportunities for drug repurposing: Confirmatory screen for MG 63 (6-TG R) cells (AID 1347119); further: nearly all actives have a fitted effect of over 55% in size; further: potency means the concentration at half of the fitted maximal effect
Outline: as §1

[10] = qHTS of pediatric cancer cell lines to identify multiple opportunities for drug repurposing: Confirmatory screen for control Hh wild type fibroblast cells (AID 1347121); further: nearly all actives have a fitted effect of over 70% in size
Outline: as §1

[11] = qHTS of pediatric cancer cell lines to identify multiple opportunities for drug repurposing: Confirmatory screen for U-2 OS cells (AID 1347122); further: nearly all actives have a fitted effect of over 65% in size; further: potency means the concentration at half of the fitted maximal effect
Outline: as §1

[12] = qHTS of pediatric cancer cell lines to identify multiple opportunities for drug repurposing: Confirmatory screen for Rh41 cells (AID 1347123);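 further: 48 h compound exposure; nearly all actives have a fitted effect of over 60% in size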; further: potency means the concentration at half of the fitted maximal effect
Outline: as §1

[13] = qHTS of pediatric cancer cell lines to identify multiple opportunities for drug repurposing: Confirmatory screen for Rh30 cells (AID 1347126); further: nearly all actives have a fitted effect of over 55% in size; further: potency means the concentration at half of the fitted maximal effect
Outline: as §1

[14] = qHTS of pediatric cancer cell lines to identify multiple opportunities for drug repurposing: Confirmatory screen for SK-N-SH cells (AID 1347129);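 further: cells exposed to compound for 48 h before viability read; nearly all actives have a fitted effect of over 60% in size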; further: potency means the concentration at half of the fitted maximal effect
Outline: as §1

Measured: Potency

CCOc1cc2ncc(C#N)c(Nc3ccc(F)c(Cl)c3)c2cc1NC(=O)C=CCN(C)C
active: [2] 65.7 nM | [3] 58.5 nM | [6] 104 nM | [7] 147 nM
inactive: [1] | [4] | [5] | [8]

Cc1c(Cn2c(C)nc3c(C(=O)O)cc(N4CCOCC4)cc32)cccc1C(F)(F)F
active: [11] 23300 nM
inactive: [1] | [9] | [10] | [12] | [5] | [13] | [6]

COc1ccc(-c2cc3c(C)nc(N)nc3n(C3CCC(OCCO)CC3)c2=O)cn1 (stereo not given)
not listed: [3] | [10] | [12]
inactive: all other assays above

CCCCc1nc2cc(C=CC(=O)NO)ccc2n1CCN(CC)CC
active: [1] 2930 nM | [2] 1850 nM | [3] 1310 nM | [11] 1850 nM | [12] 1310 nM | [5] 1470 nM | [13] 3690 nM | [6] 2610 nM | [7] 2930 nM | [14] 3320 nM

CC(C)C[C@H](NC(=O)CNC(=O)c1cc(Cl)ccc1Cl)B(O)O
active: [1] 185 nM | [11] 928 nM | [12] 165 nM | [4] 465 nM | [5] 369 nM | [14] 418 nM
inactive: [3] | [8]

CC(C)(C)c1cc(NC(=O)Nc2ccc(-c3cn4c(n3)sc3cc(OCCN5CCOCC5)ccc34)cc2)no1
active: [1] 16500 nM | [2] 18500 nM | [3] 3290 nM | [11] 20800 nM | [12] 13100 nM | [7] 16500 nM | [14] 20900 nM

C=CC(=O)Nc1cccc(Oc2nc(Nc3ccc(N4CCN(C)CC4)cc3OC)ncc2Cl)c1
inactive: [8]
active: [1] 11700 nM | [2] 20800 nM | [3] 14700 nM | [12] 16500 nM | [5] 20800 nM | [13] 13100 nM | [6] 23300 nM | [14] 18700 nM

CN1CC[C@@H](c2c(O)cc(O)c3c(=O)cc(-c4ccccc4Cl)oc23)[C@@H](O)C1
active: [1] 369 nM | [2] 414 nM | [11] 329 nM | [12] 369 nM | [5] 1170 nM | [13] 369 nM | [6] 522 nM | [7] 414 nM | [14] 418 nM
inactive: [10] | [8]

CC=C1NC(=O)[C@H]2CSSCCC=C[C@H](CC(=O)N[C@H](C(C)C)C(=O)N2)OC(=O)[C@H](C(C)C)NC1=O
active: [3] 14700 nM
not listed: [2] | [4] | [6] | [9] | [10]
inactive: all other assays above

COc1c(OCCCN2CCOCC2)ccc2c3n(c(=NC(=O)c4cnc(N)nc4)nc12)CCN3
inactive: [11] | [8]
active: [1] 2040 nM | [2] 6440 nM | [3] 1020 nM | [5] 644 nM | [13] 456 nM | [6] 644 nM | [7] 2290 nM | [14] 2040 nM

CCn1nnc2c(N3CCOCC3)nc(-c3ccc(NC(=O)Nc4ccc(C(=O)N5CCN(C)CC5)cc4)cc3)nc21
active: [1] 737 nM | [2] 329 nM | [3] 293 nM | [12] 522 nM | [4] 414 nM | [5] 1040 nM | [13] 928 nM | [6] 657 nM | [7] 1170 nM | [14] 5900 nM

NC(=O)c1cccc2cn(-c3ccc([C@@H]4CCCNC4)cc3)nc12
active: [2] 5220 nM | [3] 1650 nM | [8] 24100 nM
inactive: [1] | [11] | [5] | [6] | [14]

CCC(=C(c1ccccc1)c1ccc(OCCN(C)C)cc1)c1ccccc1
active: [3] 20800 nM | [6] 18500 nM
inactive: [1] | [12] | [13] | [8]

COc1cc(=C2C=c3ccccc3=N2)[nH]c1=Cc1[nH]c(C)cc1C
active: [1] 43700 nM | [2] 7370 nM | [3] 7370 nM | [13] 17400 nM | [6] 8270 nM | [14] 1240 nM

CC(C)(C)c1cnc(CSc2cnc(NC(=O)C3CCNCC3)s2)o1
inactive: [8]
active: [1] 414 nM | [2] 261 nM | [3] 465 nM | [11] 1310 nM | [12] 329 nM | [6] 465 nM | [7] 329 nM | [14] 935 nM

COc1cccc(-c2ccc(NC(=O)C3=C(C(=O)O)CCC3)c(F)c2)c1
active: [1] 1170 nM | [3] 18500 nM | [11] 14700 nM | [13] 7370 nM
inactive: [10] | [5] | [7] | [14] | [8]

C=CC(=O)N1CCC[C@@H](n2nc(-c3ccc(Oc4ccccc4)cc3)c3c(N)ncnc32)C1
inactive: [1] | [10] | [4]
active: [3] 7370 nM | [12] 14700 nM | [13] 10400 nM

CC(C)c1nn(-c2c(Cl)cccc2Cl)c2nc(Cc3ccc(OCCO)cc3)[nH]c(=O)c12
active: [2] 82.7 nM | [3] 131 nM | [11] 82.7 nM | [12] 131 nM | [4] 208 nM | [6] 82.7 nM | [7] 104 nM | [14] 118 nM
inactive: [8]

Cc1nc(Nc2n[nH]c3c2CN(C(=O)N[C@H](CN(C)C)c2ccccc2)C3(C)C)c2sccc2n1
not listed: [2] | [3] | [5] | [7] | [9]
inactive: all other assays above

Cc1c(CN2CCN(S(C)(=O)=O)CC2)sc2c(N3CCOCC3)nc(-c3cnc(N)nc3)nc12
active: [2] 2080 nM | [3] 737 nM | [9] 329 nM | [12] 928 nM | [5] 1040 nM | [6] 1310 nM | [7] 2330 nM | [14] 2960 nM
inactive: [8]

C=CCn1c(=O)c2cnc(Nc3ccc(N4CCN(C)CC4)cc3)nc2n1-c1cccc(C(C)(C)O)n1
inactive: [10]
active: [1] 737 nM | [9] 1310 nM | [11] 1650 nM | [12] 1170 nM | [6] 1310 nM | [7] 1040 nM | [14] 3320 nM

Cc1nc(N)ncc1-c1nc(N2CCOCC2)c2sc(C(C)(C)O)cc2n1
active: [2] 8270 nM | [3] 2330 nM | [9] 465 nM | [4] 1170 nM | [5] 1650 nM | [13] 737 nM | [6] 1470 nM | [7] 2930 nM | [14] 1480 nM

COc1cccc2c(NCc3ccccc3)nc(-n3c(N)nc4ccccc43)nc12
inactive: [8]
active: [2] 7370 nM | [3] 7370 nM | [9] 5850 nM | [12] 208 nM | [13] 46.5 nM | [6] 9270 nM | [7] 8270 nM | [14] 8330 nM

CC(C)c1cc(C(=O)N2Cc3ccc(CN4CCN(C)CC4)cc3C2)c(O)cc1O
active: [2] 414 nM | [3] 465 nM | [11] 414 nM | [12] 585 nM | [5] 657 nM | [13] 585 nM | [14] 469 nM
inactive: [8]

CNC(=O)CN1CCC(Oc2cc3c(Nc4cccc(Cl)c4F)ncnc3cc2OC)CC1
active: [2] 928 nM | [3] 1040 nM | [5] 5850 nM | [13] 10400 nM
inactive: [14] | [8]

COc1ccc(OC)c(-c2nnc3ccc(-c4ccc(OC)c(O[C@@H]5CCOC5)c4)nn23)c1
active: [2] 7370 nM | [3] 2930 nM | [12] 2930 nM | [13] 4140 nM | [7] 6570 nM
inactive: [5] | [8]

Cn1c2ccccc2c2c3c(c4c5ccccc5n(CCC#N)c4c21)CNC3=O
inactive: [10] | [5]
active: [2] 5850 nM | [3] 4140 nM | [11] 3690 nM | [12] 29300 nM | [6] 9270 nM | [7] 11700 nM | [14] 14800 nM

C[C@@H](Oc1cc(-c2cnn(C3CCNCC3)c2)cnc1N)c1c(Cl)ccc(F)c1Cl
inactive: [8]
active: [2] 20800 nM | [3] 4650 nM | [9] 13100 nM | [5] 18500 nM | [13] 7370 nM | [6] 13100 nM | [7] 14700 nM | [14] 7430 nM

COc1ccc(C=Cc2cc(OC)c(OC)c(OC)c2)cc1O
inactive: [5] | [13]
active: [2] 14.7 nM | [3] 13.1 nM | [9] 10.4 nM | [11] 26.1 nM | [12] 10.4 nM | [4] 11.7 nM | [6] 10.4 nM

O=C(Nc1ncc(-c2cc(C(F)F)nn2-c2c(Cl)cccc2Cl)s1)C1CC1
active: [2] 1040 nM | [3] 369 nM | [11] 1040 nM | [12] 928 nM | [13] 13100 nM | [6] 465 nM

CC(C)(C)OC(=O)Nc1ccc(-c2cc(C(=O)NCCCCCCC(=O)NO)no2)cc1
active: [1] 4140 nM | [11] 1470 nM | [12] 1850 nM | [5] 4650 nM | [13] 10400 nM | [14] 2350 nM
inactive: [10] | [8]
